For assay [1], the system named is Neuropilin-2 / VEGF-C interaction (human). Nature of the assay: inhibitors of NRP2–VEGF-C binding, biochemical, microplate binding format, z-score (AID 743281; call rule not given here). The following applies: microplate NRP2/VEGF-C binding assay; stronger effect = lower value.
A short description of assay [2]: differential killing of epithelial or mesenchymal cells, primary screen, imaging, PC-3E GFP, TEM4-18 mCherry, co-culture (AID 1345086;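 active means compounds killing one labelled cell type while sparing the other, by normalised counts and ratio limits, not self-fluorescent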;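 on all read-outs here: cells exposed to compound for 72 h before imaging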;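 on red/green cell ratio (normalised): normalised mesenchymal count divided by normalised epithelial count so high means epithelial killing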). Conditions: imaging cell counts, at 1 µM; for red/green cell ratio (normalised): actives lie on both sides, counts scaled to control wells, 1 = unselective.
Assay [3] is described as follows: growth inhibition of DIPG glioma cells, dose response, cell-based, SU-DIPG-XVII, MIPE5.0, CellTiter-Glo, qHTS (AID 1347060; cut-off not given, nearly all actives have AC50 up to about 26 µM). The following applies: SU-DIPG-XVII viability, CellTiter-Glo ATP luminescence. (ATP-based viability assays read luminescence as a measure of living cells.)
Assay [4] is described as follows: growth inhibition of DIPG glioma cells, dose response, cell-based, SU-DIPG-XIII, MIPE4.0, CellTiter-Glo, qHTS (AID 1347061; cut-off not given, nearly all actives have AC50 up to about 37 µM;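 further: cells exposed to compound for 48 hours before readout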). The following applies: SU-DIPG-XIII viability, CellTiter-Glo ATP luminescence.
The nature of assay [5]: growth inhibition of DIPG glioma cells, dose response, cell-based, JHH-DIPG-1, MIPE4.0, CellTiter-Glo, qHTS (AID 1347062; cut-off not given, nearly all actives have AC50 up to about 27 µM). The following applies: JHH-DIPG-1 viability, CellTiter-Glo ATP luminescence.
A short description of assay [6]: viability loss in pontine glioma line – cell-based, SU-DIPG-XXV, MIPE5.0, CellTiter-Glo, qHTS, dose response (AID 1347065; cut-off not given, nearly all actives have AC50 up to about 26 µM;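 further: cells exposed to compound for 48 hours before ATP readout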). Conditions: CellTiter-Glo ATP luminescence.
Assay [7] is described as follows: SU-DIPG-VI glioma cell viability, MIPE4.0 library, CellTiter-Glo luminescence, qHTS (AID 1347066; cut-off not given, nearly all actives have AC50 up to about 30 µM;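 further: cells exposed to compound for 48 hours before readout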). The following applies: CellTiter-Glo ATP luminescence.
Assay [8] can be described thus: JHH-DIPG-1 glioma cell viability, MIPE5.0 library, CellTiter-Glo luminescence, qHTS (AID 1347067; cut-off not given, nearly all actives have AC50 up to about 26 µM;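 further: cells exposed to compound for 48 hours before readout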). Conditions: JHH-DIPG-1 glioma viability, CellTiter-Glo ATP luminescence.
A short description of assay [9]: SU-DIPG-XXV glioma cell viability, MIPE5.0 library, qHTS (AID 1347068; cut-off not given, nearly all actives have IC50 up to about 30 µM).
In assay [10] the target is NAD(+) hydrolase SARM1 (Homo sapiens) (UniProt Q6SZW1). Briefly: SARM1 TIR NADase inhibitors, cell lysate, NAD-Glo luminescence (AID 1508614;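 active means compound whose remaining NAD level is above about 45 nM, limit read from the data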). The following applies: SAM-TIR HEK293T lysate NADase, at 1 µM, stronger effect = higher value.
Chain of NAD(+) hydrolase SARM1 (Homo sapiens) (Q6SZW1 whole entry, looked up): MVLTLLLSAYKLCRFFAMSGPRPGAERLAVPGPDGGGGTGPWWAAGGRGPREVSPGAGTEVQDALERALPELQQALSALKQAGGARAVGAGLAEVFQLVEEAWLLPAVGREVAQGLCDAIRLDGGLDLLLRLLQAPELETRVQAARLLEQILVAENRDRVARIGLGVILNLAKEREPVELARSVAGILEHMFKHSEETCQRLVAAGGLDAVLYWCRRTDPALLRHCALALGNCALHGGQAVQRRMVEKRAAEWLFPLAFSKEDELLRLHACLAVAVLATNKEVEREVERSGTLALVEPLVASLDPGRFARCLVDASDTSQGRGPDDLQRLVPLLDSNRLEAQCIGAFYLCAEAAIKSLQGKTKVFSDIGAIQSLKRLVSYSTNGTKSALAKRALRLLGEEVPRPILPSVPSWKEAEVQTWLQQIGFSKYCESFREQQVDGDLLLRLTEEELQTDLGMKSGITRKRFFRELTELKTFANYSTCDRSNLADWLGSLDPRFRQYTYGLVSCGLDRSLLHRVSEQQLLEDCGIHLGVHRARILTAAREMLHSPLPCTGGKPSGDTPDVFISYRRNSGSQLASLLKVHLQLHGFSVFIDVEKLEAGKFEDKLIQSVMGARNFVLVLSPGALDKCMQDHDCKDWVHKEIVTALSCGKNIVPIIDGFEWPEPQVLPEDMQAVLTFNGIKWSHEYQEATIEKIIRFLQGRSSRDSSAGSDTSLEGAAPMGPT
Assay [11] can be described thus: growth inhibition of DIPG glioma cells, dose response, cell-based, SU-DIPG-IV, MIPE4.0, CellTiter-Glo, qHTS (AID 1347063; cut-off not given, nearly all actives have AC50 up to about 30 µM;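 further: compound exposure lasted 48 hours before the viability readout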). Conditions: SU-DIPG-IV viability, CellTiter-Glo ATP luminescence.
Assay [12] is described as follows: growth inhibition of DIPG glioma cells, dose response, cell-based, SU-DIPG-XIII, MIPE5.0, CellTiter-Glo, qHTS (AID 1347064; cut-off not given, nearly all actives have AC50 up to about 23 µM). Conditions: SU-DIPG-XIII viability, CellTiter-Glo ATP luminescence.
Assay [13] can be described thus: LFS_MB_P medulloblastoma growth inhibition, cell-based, chromothripsis tumors, cisplatin or BGB combos (AID 1671449).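 Further: cells exposed for 96 hours; 0% = vehicle DMSO and 100% = killing by high DMSO.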 Conditions: LFS_MB_P medulloblastoma cells.
Assay [14] is described as follows: HDN33 neuroblastoma growth inhibition, cell-based, chromothripsis tumors, cisplatin or BGB combos (AID 1671450).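 Further: cells exposed to compound for four days; 0% = vehicle DMSO and 100% = cell killing by high DMSO.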 The following applies: HDN33 neuroblastoma cells, stronger effect = higher value.
The nature of assay [15]: ICB984 medulloblastoma cell growth inhibition, synergistic combos for chromothripsis tumors, cisplatin or BGB combos (AID 1671451; call rule not given here;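 further: cells exposed for 96 hours before readout; 0% = vehicle DMSO and 100% = killing by high DMSO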). Conditions: ICB984 medulloblastoma cells, drug combinations, stronger effect = higher value.
The nature of assay [16]: HTB85 osteosarcoma cell growth inhibition, synergistic combos for chromothripsis tumors, BGB or cisplatin IC20 combos (AID 1671453).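 Further: cells exposed for 96 hours before readout; 0% = vehicle DMSO and 100% = high DMSO killing control.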 Conditions: HTB85 osteosarcoma cells, drug combinations, stronger effect = higher value.
A short description of assay [17]: MDA-MB-436 breast carcinoma cell growth inhibition, synergistic combos for chromothripsis tumors, BGB or cisplatin combos (AID 1671458; call rule not given here;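 further: cells exposed for 96 hours; 0% = vehicle DMSO and 100% = killing by high DMSO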). The following applies: MDA-MB-436 breast carcinoma growth inhibition, drug combinations, stronger effect = higher value.
A short description of assay [18]: growth inhibition of BT084 medulloblastoma cells, cell-based, ICGC_MB145, cisplatin and BGB IC40 combos (AID 1671461).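 Further: cells exposed to drugs for 96 hours; 0% = vehicle DMSO and 100% = high DMSO full killing control.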 Conditions: drug combinations, stronger effect = higher value.
The nature of assay [19]: growth inhibition of RCMB18 medulloblastoma cells, cell-based, cisplatin and BGB IC40 combos (AID 1671462).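 Further: cells exposed to compound for four days.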 The following applies: stronger effect = higher value.
A short description of assay [20]: growth inhibition of CRL1545 osteosarcoma cells, cell-based, cisplatin and BGB IC20 combos (AID 1671464).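 Further: cells exposed to compound for 96 hours before readout; 0% = vehicle DMSO and 100% = high DMSO killing control.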 Conditions: stronger effect = higher value.
Where [21] appears, read: measured here: epithelial PC-3E GFP cell survival.
[22] abbreviates: measured here: mesenchymal TEM4-18 mCherry cell survival.
Setting [23] is: measured here: with BGB IC20 combination, at 0.5 µM.
Setting [24] is: measured here: with cisplatin IC20 combination, at 0.5 µM.

Four compounds from PubChem BioAssay can be followed below.

One may read the inhibition as the drop in the measured response relative to a control, in per cent.

Values joined by “and” are separate entries in the source; they are usually repeats but may differ in a detail not shown here. Equal values may be shown once. Results filed as inconclusive are left out. Active and inactive are the calls of the source. Unless noted, no stated cut-off is given here; in the data, active means inhibition above about 80%; inactive means the rest.

In the case of `C[C@H]1O[C@H](O[C@H]2[C@H](O)[C@@H](O)[C@@H](O[C@H]3[C@H](O)[C@@H](O)C(O)O[C@@H]3CO)O[C@@H]2CO)[C@H](O)[C@@H](O)[C@@H]1N[C@H]1C=C(CO)[C@@H](O)[C@H](O)[C@H]1O` (stereo partly specified), the z-score in assay [1] was -1.33 (inactive). The red/green cell ratio (normalised) in assay [2] was 0.91 (inactive). Further, the normalised cell number worked out at 1.1 in [2] (setting [21]) and 1 in [2] (setting [22]). The result in assay [3], in [4], in assay [5], in assay [6], in assay [7] and in [8] was inactive. Moreover, in [9], the compound was classed as inactive. In addition, the remaining NAD in [10] was 10 nM (inactive).
On to `O=C(c1ccc(OCCN2CCCCC2)cc1)c1c(-c2ccc(O)cc2)sc2cc(O)ccc12`, for which the red/green cell ratio (normalised) in [2] is 1.03 (inactive). The results for the normalised cell number in [2] (setting [21]) and in assay [2] (setting [22]) were 0.9 and 0.93, respectively. Moreover, the compound was called inactive in [3] and in assay [8]. Further, the remaining NAD in assay [10] is 10 nM (inactive).
As for `CNCC[C@@H](Oc1ccccc1C)c1ccccc1`, the z-score in [1] is 0.0903 (inactive). Also, the remaining NAD in [10] was 10 nM (inactive).
Take `O=c1[nH]c(=O)n(C2CCCO2)cc1F` (stereo unspecified): the z-score in assay [1] is -1.02 (inactive). Besides, the call in assay [3], in assay [4], in assay [5], in [11], in assay [12] and in assay [6] was inactive. In addition, the call in [7], in assay [8] and in [9] was inactive. Further, the inhibition is -23.3% (inactive) and -7.12% (inactive) in [13] (at 0.5 µM, stronger effect = higher value); 1.7% and -19.8% in assay [13] (measured here: combination with BGB IC20, at 0.005 µM); 22.1% and -46.3% in assay [13] (measured here: combination with BGB IC40, at 0.005 µM); 39.2% and -46.2% in assay [13] (measured here: combination with BGB IC40, at 0.05 µM); -44.2% and 1.28% in assay [13] (measured here: combination with cisplatin, at 0.5 µM, stronger effect = higher value); -1.4% and -18.1% in [13] (measured here: combination with cisplatin, at 5 µM, stronger effect = higher value). For the same compound, the inhibition in assay [14] (BGB combo, at 5 µM) is 12.1% and -46.5%; in [14] (at 0.5 µM), 9.66% (inactive) and -23% (inactive); in [14] (cisplatin combo, at 5 µM) it was 10.3% and -19.4%; in assay [14] (setting [23]), 23.6% and -35.7%; in assay [14] (setting [24]), 2.46% and -11.5%; in assay [14] (single agent, at 5 µM) it was -7.16% and -34.9%. Besides, the inhibition in assay [15] (BGB IC20 combo, at 0.005 µM) was -7.2% and -19%; in [15] (BGB IC40 combo, at 0.005 µM) it was -14.4% and -20.1%; in assay [15] (BGB IC40 combo, at 0.05 µM), 3.65% and -15.9%; in assay [15] (at 0.5 µM), -2.47% (inactive) and -35.6% (inactive); in assay [15] (cisplatin combo, at 0.05 µM), -0.171% and -21.9%; in assay [15] (cisplatin combo, at 0.5 µM), -9.38% and -50%. Besides, the inhibition is -27.4% and -5.1% in [15] (cisplatin combo, at 5 µM); 1.9% and -33.4% in [15] (measured here: 5 uM single agent, at 5 µM); 2.38% (inactive) and -13.2% (inactive) in [16] (at 0.5 µM); -7.69% and 6.31% in assay [16] (measured here: with BGB IC20, at 0.5 µM); -1.29% and -14.6% in [16] (measured here: with BGB IC20, at 5 µM); -5.89% and -34.8% in [16] (measured here: with cisplatin IC20, at 0.5 µM). For the same compound, the inhibition in assay [16] (measured here: with cisplatin IC20, at 5 µM) was 2.69% and -26.3%; in assay [16] (single agent, at 5 µM), 15.1% and -15%; in [17] (at 0.5 µM), -0.47% (inactive) and -23.2% (inactive); in assay [17] (measured here: BGB combination, at 0.5 µM) it was -3.41% and -22.4%; in assay [17] (measured here: BGB combination, at 5 µM), -17.4% and -31.2%; in assay [17] (measured here: cisplatin combination, at 0.5 µM) it was 0.87% and -34.6%. The inhibition in [17] (measured here: cisplatin combination, at 5 µM) was -5.11% and -24.1%; in assay [18] (at 0.5 µM) it was 11.3% (inactive) and -10.3% (inactive); in assay [18] (cisplatin combination, at 0.5 µM), -7.35% and -15%; in assay [18] (cisplatin combination, at 5 µM), -13.3% and -155%; in assay [18] (measured here: BGB IC40 combination 0.05 uM, at 0.05 µM) it was 5.6% and -35.5%; in assay [18] (single agent, at 5 µM), 10.4% and -13.1%. Further, the inhibition in assay [19] (at 0.5 µM) is 1.7% (inactive) and -8.58% (inactive); in assay [19] (cisplatin combo, at 5 µM), 12.7% and -18.4%; in [19] (measured here: BGB IC40 combination, at 0.05 µM), -6.79% and -15.3%; in assay [19] (measured here: combination with cisplatin, at 0.5 µM), 2.62% and -23%; in [19] (single agent, at 5 µM), -0.936% and -12.4%; in assay [20] (at 0.5 µM), -31.3% (inactive) and -16.2% (inactive). For the same compound, the inhibition in assay [20] (setting [23]) was -54.2% and -32.2%; in [20] (setting [24]) it was -19.9% and -9.92%; in assay [20] (single agent, at 0.05 µM), 6.98% and -30.8%; in assay [20] (single agent, at 5 µM) it was -17.9% and -2.7%.
